Results: PubChem BioAssay AID1463 (National Center for Advancing Translational Sciences (NCATS), 2008)
The campaign covered roughly 280,000 compounds. About 2,600 (0.93%) were called active. Inconclusive results (about 8%) are left out. Only a selection was taken, and actives are over-represented in it overall. A number with no mark means an inactive call. The call rests on the fitted dose curve; in most records, active means well fitted curve in the direction sought with a large enough effect; inconclusive means small, poorly fitted or top-dose-only effect; inactive means flat fitted curve, though single readings scatter.

Test: Counterscreen qHTS for Inhibitors of Tau Fibril Formation, Fluorescence Polarization; further: nearly all actives have a fitted effect of over 55% in size
Conditions: tau K18 P301L Alexa594 fluorescence, heparin fibrillization; series mostly up to 57.7 µM; activity change, negative = decrease: at the top concentration
Procedure, shortened: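 Human tau K18 P301L (15 uM unlabeled, 0.24 uM Alexa 594-labeled) in 100 mM sodium acetate pH 7 with 20 uM heparin, 6 hr at 37 C. ThT 30 uM added, 1 hr ambient; Alexa 594 FP and total fluorescence read at 555/632 nm.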
On the % scale 0 is the no-effect control and ±100 the full control effect; potency means the concentration at half of the fitted maximal effect; tags describe the fitted curve by direction and shape or compound fluorescence and quenching.

Row | Structure (SMILES) | activity change, negative = decrease [%] | Potency
1 | CCc1c(C)nc2c(-c3ccccc3)c(C)nn2c1Nc1ccc(NC(C)=O)cc1 |  | 17.8 µM [quencher] (active)
2 | CN(CC(=O)Nc1cccc(F)c1)CC(=O)Nc1cccc([N+](=O)[O-])c1 | -23.4 | 
3 | Cc1cccc(-n2ncc(C(=O)N3CCN(c4ccc(Cl)cc4)CC3)c2C2CCN(C(=O)OC(C)(C)C)CC2)c1 | -17.5 | 
4 | COC(=O)CCc1sc(Nc2ccc(Br)cc2)nc1-c1ccc(OC)cc1 |  | 8.91 µM [quencher] (active)
5 | O=C(CSc1nc(C2CC2)nc2ccccc12)Nc1ccc2c(c1)OCCO2 | -17 | 
6 | CCSc1nc(-c2ccc(OC)cc2)cc(-c2ccc(OC)cc2)c1C#N | -20.3 | 
7 | CN(C)CCCNC(=O)c1ccc2[nH]c3ccccc3c2c1 | 0.618 | 
8 | O=C1c2ccccc2C2=Nc3ccccc3SC(c3ccccc3F)C12 (centres undefined) |  | 5.62 µM [quencher] (active)
9 | Cc1nn(Cc2ccc(F)cc2)c(C)c1NC(=O)c1cc(CC(C)C)on1 | -6.55 | 
10 | CC1CCN(CCC(=O)Nc2ccccc2)CC1 | -2.65 | 
11 | CCOC(=O)Cn1c(=O)n(C2CCCCC2)c2nc(-c3cccc(OC)c3)nc(C(N)=O)c21 | -8.8 | 
12 | COc1cc(/C=N/Nc2nc3ccccc3s2)ccc1O |  | 12.6 µM [quencher] (active)
13 | CN1C(=O)C(CC(=O)Nc2ccccc2)S/C1=N/c1nccs1 (centres undefined) | -2.38 | 
14 | Cc1cc(C)cc(-n2ccnc2SCC(=O)Nc2nc3ccccc3s2)c1 | -11.2 | 
15 | CCCN1CCN(CCCNC(=O)c2ccc3nc(Cc4ccccc4)oc3c2)CC1 | -2.06 | 
16 | COc1ccc(C)cc1NC(=O)NCc1ccccn1 | 2.13 | 
17 | COc1cccc(NC(=S)NCc2ccco2)c1 | 1.26 | 
18 | CCOC(=O)c1c(C)[nH]c(CCC(=O)NCCCN2CCN(c3cc(C)ccc3C)CC2)c1C | -23.4 | 
19 | COCCNC(=O)Nc1ccc2nc(-c3ccco3)c(-c3ccco3)nc2c1 |  | 8.91 µM [quencher] (active)
20 | Cc1ccc(C(=O)NCCSc2c(C)[nH]c3ccccc23)cc1C |  | 12.6 µM [quencher] (active)
21 | Cc1cc(NS(=O)(=O)c2ccc3oc(=O)c4ncn(C)c4c3c2)ccc1Br | -23.7 | 
22 | Cc1ccc2c(=O)c(C(=O)c3ccc(Cl)cc3)cn(CC(=O)NC3CCCCC3)c2n1 | -5.5 | 

Row | Structure (SMILES) | activity change, negative = decrease [%] | Potency
23 | CCc1cnc2c(c1SCC(=O)c1ccccc1)c(=O)n(C)c(=O)n2C | -7.49 | 
24 | Oc1ccc(CNc2ccccc2O)cc1 |  | 17.8 µM [quencher] (active)
25 | CC1CCN(S(=O)(=O)c2ccc3c(c2)N(CC(=O)NCCc2ccccc2)C(=O)CO3)CC1 | -19.9 | 
26 | COc1ccc2[nH]cc(CCNc3nc(-c4cccc(NS(C)(=O)=O)c4)nc4ccccc34)c2c1 |  | 28.2 µM [quencher] (active)
27 | COc1ccc(N2CCN(S(=O)(=O)c3ccc(-c4coc(C)n4)cc3)CC2)cc1 | -25.9 | 
28 | Cc1cc(NC(=O)c2cccc(Cl)c2)ccc1-c1cc2ccccc2oc1=O | -26.8 | 
29 | CCc1ccc(CN(Cc2ccco2)C(=O)COc2ccc(Cl)c(C)c2)cc1 | -6.86 | 
30 | CCCC(=O)Nc1nc2ccc(NC(=O)c3c(F)c(F)c(OC)c(F)c3F)cc2s1 | -26.7 | 
31 | Oc1ccc2ccccc2c1C=Nc1ccccc1 | -20.7 | 
32 | COc1ccc(/C=C/C(=O)Nc2ccc3c(c2)OCCO3)cc1OC | -28.9 | 
33 | Cc1ccc(/C=C(\C#N)C(=O)Nc2cc(C)ccc2C)cc1 | -9.9 | 
34 | CCNc1nc(NCC)nc(N/N=C/c2ccc(O)c(OC)c2)n1 | -22.5 | 
35 | COc1ccc(/C=N/Nc2ncnc3sc4c(c23)CCCC4)cc1O |  | 14.1 µM [quencher] (active)
36 | O=C(Nc1ccc2nccnc2c1)c1ccco1 | 1.38 | 
37 | Cc1ccc(-c2csc(NC(=O)c3cnccn3)n2)cc1C | 6.03 | 
38 | Cn1c(C(=O)N2CCC(C(=O)N3CCN(c4ccccc4)CC3)CC2)cc2sccc21 | -5.95 | 
39 | Cc1ccc(C)c(CNC(=O)c2cc3ccccn3n2)c1 | -15.9 | 
40 | COc1cc(OC)c(OC)cc1/C=C/c1nc2cc3ccccc3cc2c(=O)n1-c1ccc(F)c(Cl)c1 | -17.3 | 
41 | CN(C)c1cc2c(Nc3ccc4c(cnn4Cc4ccccc4)c3)ncnc2cn1 |  | 7.08 µM [quencher] (active)
42 | CCN1CCN(CCCNC(=O)c2cnn(-c3ccc(C)cc3C)c2C2CCN(C(=O)OC(C)(C)C)CC2)CC1 | -19.1 | 
43 | Cc1cccc(C(=O)N2c3nc(-c4ccco4)nn3C3(CCCCC3)[C@@H]3CCCC[C@@H]32)c1 | -1.79 | 
44 | Cc1ccc(Cl)cc1NC(=O)CCS(=O)(=O)c1ccc(Br)s1 | -2.67 | 

Row | Structure (SMILES) | activity change, negative = decrease [%] | Potency
45 | Cc1nc(NC(=O)CN(C)S(=O)(=O)c2ccc(Cl)cc2)sc1C | -18 | 
46 | COc1ccc(OC)c(NC(=O)CN2CCCN(Cc3cc(C)ccc3C)S2(=O)=O)c1 | -18.6 | 
47 | CCOc1ccc2nc(NC(=O)CSc3nc4c(c(=O)n(C)c(=O)n4C)n3CC)sc2c1 | 0.975 | 
48 | COc1ccc(OC)c(Nc2nc(-c3ccc(O)c(O)c3)cs2)c1 |  | 14.1 µM [quencher] (active)
49 | COc1ccc2nc(NC(=O)[C@@H]3CCCN3C(=O)c3cccs3)sc2c1 | -1.01 | 
50 | COc1ccc(OC)c(CNC(=O)CN2C(=O)CCn3nc(-c4cn(C)c5ccccc45)cc32)c1 | -14.3 | 
51 | COc1ccc2c(C)c(CCC(=O)NCc3ccc(OC)c(OC)c3)c(=O)oc2c1 | -23.7 | 
52 | c1ccc2sc(NN=C3CCCC3)nc2c1 | -19.4 | 
53 | COc1ccc(-c2cn3nc(N4CCC(C(=O)Nc5cccc(C)c5C)CC4)sc3n2)cc1 | -15.3 | 
54 | CCN(c1ccc(Cl)cc1)S(=O)(=O)c1nnc(NC(=O)c2ccco2)s1 | -2.62 | 
55 | CCOc1ccc(-c2nc(N)ncc2-c2ccccc2OC)c(O)c1 | -28.8 | 
56 | CCOc1ccc(CCNC(=O)c2ccc3c(c2)sc2nc(-c4ccc(F)cc4)cn23)cc1OCC | -23.8 | 
57 | COc1ccccc1CN1CCC(CNC(=O)c2cnn(-c3ccccc3Cl)c2C2CCN(C(=O)OC(C)(C)C)CC2)CC1 | -15.9 | 
58 | CCOc1ccc(CNC(=O)Cn2cc3c(n2)-c2c(oc(C(=O)N4CCCC4)c2C)CC3)cc1 | -13.1 | 
59 | CCc1ccccc1NC(=O)c1sc2nc3c(cc2c1N)CN(Cc1ccccc1)CC3 | -23 | 
60 | CCCn1c2ccccc2c2cnn(CC(=O)N(CC)c3cc(C)ccc3C)c(=O)c21 | -14.2 | 
61 | O=c1cc(O)nc(SCc2ccccc2Cl)[nH]1 | -4.9 | 
62 | Cc1ccc(NC(=O)Nc2sc3nc4n(c(=O)c3c2C)CCC(C)CC4)c(Cl)c1 (centres undefined) |  | 7.08 µM [quencher] (active)
63 | Cc1nc2cc3c(cc2s1)OCO3 | -5.34 | 
64 | CCN(CCCNC(=O)c1cc2cc3cc(OC)ccc3nc2s1)c1ccccc1 |  | 4.47 µM [quencher] (active)
